High-throughput results deposited in PubChem by several laboratories.
Most compounds without a hit are left out; they make up all but 3.7% or so of the library.
PfHsp90 yeast 2: inhibits growth of yeast expressing Plasmodium falciparum Hsp90. 0.32% of 310,000 active. AID 504621. S. cerevisiae expressing PfHsp90, BacTiter-Glo ATP, 48 h; yeast lacking PDR1 and PDR3 efflux regulators. inhibition, % at 9.4 µM;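 active means every replicate shows inhibition above about 80%, whatever the replicate mean, limit read from the data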
Rce1 inhib: blocks yeast Ras-converting enzyme; calls only; Q03530; yeast membranes, quenched prenylated peptide cleavage fluorescence; 0.27% of 290,000 active;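 active means fall in fluorescence gain of 50% or more versus controls, with final raw signal at or below 3038400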
Target sequence (Q03530 whole entry, looked up): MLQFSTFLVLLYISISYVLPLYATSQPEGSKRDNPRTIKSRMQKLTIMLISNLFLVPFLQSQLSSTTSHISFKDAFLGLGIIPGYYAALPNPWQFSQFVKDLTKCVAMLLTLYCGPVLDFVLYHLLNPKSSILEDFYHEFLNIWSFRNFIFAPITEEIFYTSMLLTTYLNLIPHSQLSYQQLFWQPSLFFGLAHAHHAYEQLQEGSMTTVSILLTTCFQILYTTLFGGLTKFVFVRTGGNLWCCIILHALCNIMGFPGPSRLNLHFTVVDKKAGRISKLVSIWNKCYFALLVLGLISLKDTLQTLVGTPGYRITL
TIM10 inh: growth inhibitors of TIM10 yeast strain | S. cerevisiae TIM10 strain growth, BacTiter-Glo luminescence, 24 h | inhibition, % at 10 µM | 1.4% of 330,000 active;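 active means inhibition of 40% or more at the single tested concentration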;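 further: wild-type TIM10 isogenic control strain grown at permissive 25 °C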
tim10-1 inh: tim10-1 yeast growth inhibition; S. cerevisiae tim10-1 ts strain growth, BacTiter-Glo, 24 h; inhibition, % at 20 µM; 2.2% of 330,000 active; AID 463190;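 active means inhibition of at least 40%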;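 further: mutant grown at 25 °C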
tim23-1 inh: growth inhibitors of tim23-1 mutant yeast; S. cerevisiae tim23-1 growth, BacTiter-Glo luminescence, 24 h; inhibition, % at 20 µM; 1.3% of 330,000 active; AID 463212;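 active means growth inhibition of the mutant yeast at or above 50%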;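 further: temperature-sensitive mutant grown at 25 °C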
tim10 confirm: TIM10 yeast growth inhibition, confirmed | AID 463215 | shares compounds with TIM10 inh | inhibition, % at 10 µM | 63% of 4,600 active | S. cerevisiae tim10 strain growth, BacTiter-Glo luminescence, 24 h;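 active means inhibition of yeast growth at or above a set limit in either of two replicates at 10 µM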; further: this counterscreen used the strain with wild-type TIM10
Each line names hits and unclear results; the compound was inactive in the other large screens (follow-up assays come after a bar, where shown).

CCOC(=O)Oc1ccc2c(=O)c(Oc3cc(C)cc(C)c3)coc2c1	TIM10 inh 44 | tim10 confirm inactive
COc1ccc(-c2nnc(SCC(=O)c3ccc(O)cc3O)o2)cc1	none
Cc1cc(C)c(NC(=O)C2CCCN2CCOC(=O)c2cccc([N+](=O)[O-])c2)c(C)c1 (stereo not given)	TIM10 inh 41 | tim10 confirm inactive
COc1cc(C(=O)N/N=C/c2ccc(OC(=O)c3cccc(C)c3)cc2)ccc1O	none
Cc1cccc(OCC(=O)O/N=C(\N)c2ccccn2)c1C	none
COc1cccc2cc(C(=O)C3=C(O)C(=O)N(CCN4CCOCC4)C3c3ccc(C)o3)oc12 (stereo not given)	none
S=C(NCc1cccs1)Nc1ccc(Br)cc1Cl	TIM10 inh 41 | tim10 confirm 46
COc1cc(C(C)=O)ccc1OCC(O)CN1CCN(c2c(C)cccc2C)CC1 (stereo not given)	TIM10 inh 97 (no result: Rce1 inhib) | tim10 confirm inactive
CCOc1ccc(Br)cc1CNc1ccc2c(c1)OCCO2	none
O=C(COc1ccccc1Cl)NNC(=O)c1ccc2nc[nH]c2c1	none
O=c1[nH]c(NNC(=S)NC2CCCCC2)nc2c1C1(CCCC1)Cc1ccccc1-2	TIM10 inh 41 | tim10 confirm 32
O=c1c2c([N+](=O)[O-])cc([N+](=O)[O-])cc2sn1Cc1ccccc1	none
COc1cc(OC)cc(-c2nc3ccccc3c(=O)n2OC(=O)c2ccccc2C)c1	TIM10 inh 48 | tim10 confirm inactive
CC(Oc1ccc(Cl)cc1Cl)C(=O)Nc1ccc(N2CCN(C)CC2)cc1 (stereo not given)	none (no result: PfHsp90 yeast 2)
Cc1ccc(CN(c2ccc(C(=O)N3CCCC3)cc2)S(C)(=O)=O)cc1	TIM10 inh 44 | tim10 confirm 47
CC(C)(C)n1cnc2cc(NC(=O)c3ccccc3)ccc21	TIM10 inh 58 | tim10 confirm 64
Cn1nc(Oc2nc(N3CCOCC3)nc(N3CCOCC3)n2)ccc1=O	none
N/C(=N\OC(=O)c1cccc(Cl)c1)c1cccnc1	none
CN(C(=O)c1ccc(NC(=O)Cc2cccc(NC(=O)C3CCN(C(=O)C4CC4)CC3)c2)cc1)C1CC1	none (no result: Rce1 inhib, TIM10 inh, tim10-1 inh, tim23-1 inh)
O=C1/C(=C/c2ccccc2)CCCc2ccccc21	none (no result: PfHsp90 yeast 2, Rce1 inhib)
Cc1nn(-c2nc3ccccc3[nH]2)c(N)c1-c1ccc(Cl)cc1	none
CCOC(=O)COn1c(=O)c(-c2ccc(F)cc2)[n+]([O-])c2ccccc21	none
O=C(NCc1ccco1)c1sc(=S)n2c1[nH]c(=O)c1ccccc12	none
CCCCNC(=S)NNC(=O)c1cc(-c2cccnc2)nc2ccccc12	none
O=C(N/N=C/c1ccncc1)c1cc2c(ccc3ccccc32)o1	TIM10 inh 47 | tim10 confirm 34
Cc1onc(-c2c(F)cccc2Cl)c1C(=O)Nc1sc2c(c1C(N)=O)CCC2	none
CC(C)n1c(N2CCN(S(=O)(=O)c3cccc([N+](=O)[O-])c3)CC2)nc2ccccc21	TIM10 inh 41 | tim10 confirm 34
Fc1ccc(C(c2nnnn2C2CCCC2)N2CCc3ccccc32)cc1 (stereo not given)	TIM10 inh 45 (no result: PfHsp90 yeast 2) | tim10 confirm inactive
COCCOC(=O)C1=C(C)OC(N)=C(C#N)C1c1cc2cccc(C)c2nc1Cl (stereo not given)	none
O=C(OCC(=O)N1CCCC1)c1cccs1	none
CCOC(=O)c1cccc(NC(=O)c2ccco2)c1	TIM10 inh 46 | tim10 confirm inactive
COc1cc(C2c3c(oc4ccccc4c3=O)C(=O)N2c2nccs2)ccc1O (stereo not given)	none
COCCn1c(C)cc(C(=O)COC(=O)c2c(C)nn(Cc3ccccc3)c2C)c1C	TIM10 inh 41 | tim10 confirm inactive
CCOc1ccc(/C=N/NC(=S)Nc2c(C)cccc2C)cc1	TIM10 inh 52 | tim10 confirm inactive
Cc1ccc(S(=O)(=O)n2c([N+](=O)[O-])cnc2C)c(C)c1C	none
CCNC(=S)NNC(=O)c1cc(C)nc2ccccc12	none
c1ccc2c(c1)NC1(CCCCCC1)n1c-2nc2ccccc21	Rce1 inhib inconclusive, TIM10 inh 42 | tim10 confirm inactive
O=C(Nc1cc([N+](=O)[O-])ccc1Cl)C(Sc1ccccc1)c1ccccc1 (stereo not given)	none
O=C(Cc1ccccc1F)Nc1nc(-c2cccs2)cs1	TIM10 inh 47 | tim10 confirm inactive
O=C(c1ccco1)N1N=C(c2cccs2)CC1c1ccc(F)cc1 (stereo not given)	none (no result: PfHsp90 yeast 2)
Cc1ccn2c(c1)nc(=S)n2C(=O)c1ccco1	none (no result: PfHsp90 yeast 2)
